# Data taken from PubChem BioAssay AID504834 (National Center for Advancing Translational Sciences (NCATS), 2011).
# Among all 320,000 compounds or so, about 22,000 (6.9%) were called active. A call without a number means that no potency is given here. Inconclusive results (about 27%) are left out. The call rests on the fitted dose curve; in most records, active means well fitted inhibition curve with a large enough effect; inconclusive means small, poorly fitted or top-dose-only effect, or another doubt; inactive means no such curve, though single readings can be large or run the other way. This excerpt belongs to a sample that is enriched for actives.
# Test: Primary qHTS for delayed death inhibitors of the malarial parasite plastid, 96 hour incubation
# Settings: P. falciparum luciferase reporter growth; series mostly up to 28.7 µM
# Method in brief: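 Infected RBCs, 2% Hct / 0.05% parasitemia final; luciferase-reporter P. falciparum; cpd 96 h, 37 C, 5% CO2; luciferase detection reagent; luminescence.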
# Potency means the concentration at half of the fitted maximal effect.
row,SMILES,Potency
1,CC12CCC(=O)N1C(C(=O)Nc1ccc(F)c(F)c1F)CS2 (stereo not given),inactive
2,CCC1CCCCN1C(=O)CSc1nc(C)cc(C)n1 (stereo not given),inactive
3,Cc1nc(COc2cc3oc(=O)cc(C)c3cc2Cl)cs1,inactive
4,C[N+](C)(CCCCCC[N+](C)(C)CCCN1C(=O)c2cccc3cccc(c23)C1=O)CCCN1C(=O)c2cccc3cccc(c23)C1=O,0.233 µM (active)
5,O=C1CC(N2CCN(C(c3ccccc3)c3ccccc3)CC2)C(=O)N1 (stereo not given),inactive
6,COc1cccc(N(CC(=O)N2CCc3ccccc3C2)S(C)(=O)=O)c1,inactive
7,CCNC(=S)N(CCN(CC)CC)Cc1cc2cc3c(cc2[nH]c1=O)OCO3,inactive
8,Cc1nn(C)c(C)c1NS(=O)(=O)c1ccc(OC(F)(F)F)cc1,inactive
9,COc1cccc(NC(=O)CN2CCN(c3nc(-c4cccc(OC)c4)cs3)CC2)c1,inactive
10,COC(=O)c1ccc(CNC(=O)c2ccc3oc(C(C)C)nc3c2)cc1,inactive
11,COc1ccc2nc(N3CCN(C(=O)c4ccc([N+](=O)[O-])o4)CC3)sc2c1,0.738 µM (active)
12,CCOC(=O)C1=C(CN2CCc3ccccc32)NC(=O)NC1c1ccc(Cl)cc1 (stereo not given),2.08 µM (active)
13,COCCCN(C(=O)CSCc1ccc(C)cc1)c1c(N)n(Cc2ccccc2)c(=O)[nH]c1=O,inactive
14,CCN(CC(=O)NCCc1ccccc1)S(=O)(=O)c1ccc(C)cc1,inactive
15,O=C(NCc1cccs1)c1ccc(CS(=O)Cc2ccccc2Cl)o1 (stereo not given),inactive
16,CCOc1cc(CN2CCCC(CO)(Cc3ccc(F)cc3F)C2)ccc1OC (stereo not given),inactive
17,CC(=O)Nc1ccc(NC(=O)CSc2nnnn2C2CCCCC2)cc1,inactive
18,Cc1ccc(OCCNC(=O)CCNS(=O)(=O)c2ccc(Br)cc2)cc1,inactive
19,O=C(CN1CCOCC1)N/N=C/c1ccc(-c2ccc(Br)cc2)o1,inactive
20,CCOC(=O)c1ccc(NC(=O)CCn2c(=O)oc3ccccc32)cc1,inactive
21,O=C(COc1ccc(S(=O)(=O)N2CCOCC2)cc1Cl)N1CCOCC1,inactive
22,COc1ccc([C@H]2CC(=O)C=C(/C=C/c3ccc(Cl)cc3)C2)cc1,inactive
23,Cn1c(N)c(C(=O)COC(=O)c2cnc(Cl)c(Cl)c2)c(=O)n(C)c1=O,inactive

row,SMILES,Potency
1,Cn1c(-c2sc3cc(C(F)(F)F)cnc3c2-c2ccccc2)n[nH]c1=S,inactive
2,Cc1ccc(OCCC(=O)OCC(=O)N2c3ccccc3NC(=O)C2(C)C)cc1,inactive
3,CCN1c2nc3c(C)cccn3c(=O)c2CC2(C(=O)N(C)C(=O)N(C)C2=O)C1C (stereo not given),3.29 µM (active)
4,O=C(CSc1nc2ccccc2c(=O)n1-c1ccc(F)cc1)NC1CC1,inactive
5,COc1cc(/C=C(/NC(=O)c2ccc(Cl)cc2Cl)C(=O)O)cc(OC)c1OC,inactive
6,C=CCOc1ccc(/C=C/C(=O)OCC(=O)NCC2CCCO2)cc1 (stereo not given),inactive
7,O=C(CCC(=O)c1ccccc1)NCc1cccc(C(F)(F)F)c1,inactive
8,CC(NC(=O)c1ccccc1SCC(=O)N1CCCC1)c1ccccc1 (stereo not given),inactive
9,Cc1cccc(N2C(=O)c3ccc(C(=O)Nc4cccc(C(=O)O)c4)cc3C2=O)c1,13.1 µM (active)
10,Cc1nnc(SCC(=O)Nc2ccc(S(=O)(=O)Nc3ccc(Cl)nn3)cc2)s1,inactive
11,CC(C[N+](C)(C)C)OC(N)=O (stereo not given),9.53 µM (active)
12,Cc1ccc(S(=O)(=O)CC(=O)Nc2nnc(C)s2)cc1,inactive
13,N#CCCN1CCN(S(=O)(=O)c2ccc(S(=O)(=O)NC3CC3)cc2)CC1,inactive
14,CC1(C(=O)NCCc2c[nH]c3ccccc23)C=CC2(CCCCC2)N1C(=O)c1ccccc1 (stereo not given),11.7 µM (active)
15,CC1CC(C)CN(CCCNC(=O)Cn2ncc3c([nH]c4ccccc43)c2=O)C1 (stereo not given),inactive
16,O=C1C2CCCN2C(=O)N1CCCCN1CCN(c2cccc(C(F)(F)F)c2)CC1 (stereo not given),13.1 µM (active)
17,Cc1ccc(C(C)C)cc1OCCN1CCCC1,inactive
18,O=C(O)CSc1ccc(S(=O)(=O)N2CCCC2)cn1,inactive
19,COc1ccc(Cn2c(=S)[nH]c3cc(C(=O)NCCCN4CCOCC4)ccc3c2=O)cc1,inactive
20,CCOc1ccc(C(=O)NC2CCN(S(=O)(=O)CC)CC2)cc1,2.33 µM (active)
21,Cc1ccc(S(=O)(=O)N2CCC3(CC2)OCCO3)c(C)c1,inactive
22,O=C(Nc1ccccc1)c1ccc2c(c1)OCCCO2,inactive
